Experiment [1] can be described thus: Human pregnane X receptor (PXR) small molecule agonists, qHTS cell viability counter screen (AID 1346977). Also: nearly all actives have a fitted effect of over 50% in size. A digest of the protocol: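 Measures live-cell protease fluorescence (CellTiter-Fluor) in PXR-Luc HepG2 cells treated 24hr with compounds at 37C. Cells had 5hr to attach before pin transfer of DMSO solutions.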
Experiment [2] is described as follows: Caspase-3/7 induction in HepG2 cells by small molecules, qHTS assay (AID 1346978). Also: nearly all actives have a fitted effect of over 15% in size. A digest of the protocol:
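Wild-type HepG2 cells, 2,000/well, settled 5 hr at 37 C and 5% CO2, then compound-treated for 17 hr; caspase-3/7 activity read by luminescent Caspase-Glo 3/7 after 30 min at room temperature.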

Experiment [3] is described as follows: Caspase-3/7 induction in CHO-K1 cells by small molecules, qHTS assay (AID 1346980). Also: nearly all actives have a fitted effect of over 15% in size. A digest of the protocol:
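Wild-type CHO-K1 cells exposed to compounds for 17hr at 37 C, 5% CO2. Caspase-3/7 activity then measured by Caspase-Glo 3/7 luminescence after 30min at room temperature.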

Experiment [4] is described as follows: Caspase-3/7 induction in HepG2 cells by small molecules, qHTS cell viability counter screen (AID 1346981). Also: series mostly up to about 92 µM; nearly all actives have a fitted effect of over 30% in size. The gist of the method: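 Wild-type HepG2 cells, 2,000/well, settled 5 hr at 37 C, 5% CO2 before compound addition. Viability read by CellTiter-Fluor fluorescence, reagent added after 16 hr compound exposure, then 1 hr at 37C, in the same wells as the caspase read.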

Experiment [5] deals with Nuclear receptor subfamily 1 group I member 2 (Homo sapiens) (UniProt O75469). Kind of experiment: Human pregnane X receptor (PXR) small molecule agonists, qHTS assay (AID 1346982). Also: nearly all actives have a fitted effect of over 35% in size. Also: potency is read from the fitted curve at half-maximal effect. A digest of the protocol: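 PXR-Luc HepG2 reporter cells (CYP3A4-driven luciferase) in 5% charcoal-stripped FBS medium, plated 5 h before compound addition, then treated 24 h at 37C. Luciferase read by ONE-Glo luminescence after 30 min at room temperature.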
Sequence of Nuclear receptor subfamily 1 group I member 2 (Homo sapiens) (O75469 whole entry, looked up): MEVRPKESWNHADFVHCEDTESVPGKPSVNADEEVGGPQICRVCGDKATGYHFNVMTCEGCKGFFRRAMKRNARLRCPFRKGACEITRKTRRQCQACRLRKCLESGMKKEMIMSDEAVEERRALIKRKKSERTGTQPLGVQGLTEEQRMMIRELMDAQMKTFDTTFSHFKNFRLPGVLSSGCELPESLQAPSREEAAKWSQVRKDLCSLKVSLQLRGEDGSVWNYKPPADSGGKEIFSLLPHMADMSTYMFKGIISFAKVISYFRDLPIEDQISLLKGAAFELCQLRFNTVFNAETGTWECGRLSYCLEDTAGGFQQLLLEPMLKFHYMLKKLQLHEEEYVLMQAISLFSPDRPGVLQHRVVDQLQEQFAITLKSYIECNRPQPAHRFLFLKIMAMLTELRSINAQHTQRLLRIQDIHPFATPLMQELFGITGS

The target in experiment [6] is Acetylcholinesterase (Homo sapiens) (UniProt P22303). Put plainly: Acetylcholinesterase (AChE) small molecule antagonists: colormetric cell-based qHTS assay (AID 1347395; calls by dose curve; also: nearly all actives have a fitted effect of over 30% in size; also: potency is read from the fitted curve at half-maximal effect). A digest of the protocol:
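Endogenous AChE of human neuroblastoma SH-SY5Y cells was measured with an Ellman-type DTNB/acetylthiocholine mix. Compound pretreatment lasted 30 min at 37 C; substrate reaction ran 90 min at 37 C.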

Experiment [7] has the same target. Put plainly: Acetylcholinesterase (AChE) small molecule antagonists: enzyme-based qHTS assay (AID 1347397; calls by dose curve; also: nearly all actives have a fitted effect of over 55% in size; also: potency is read from the fitted curve at half-maximal effect). The conditions noted are these: Potency: AChE enzyme activity inhibition; outcome: AChE enzyme activity inhibition. The gist of the method: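 Recombinant human AChE (50 mU/mL) preincubated with compound 30 min at room temperature; acetylthiocholine plus DTNB then added, and thiocholine formation read colorimetrically after 10 min at room temperature. DMSO served as vehicle control.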

The target is the same in experiment [8]. Put plainly: Acetylcholinesterase (AChE) small molecule antagonists: fluorescence cell-based qHTS assay (AID 1347398; calls by dose curve; also: nearly all actives have a fitted effect of over 50% in size; also: potency is read from the fitted curve at half-maximal effect). The conditions noted are these: Potency: AChE activity; outcome: AChE activity. A digest of the protocol: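 SH-SY5Y cells (2000/well), attached overnight, incubated with compound 30 min at 37 C. Acetylthiocholine plus Thiolite Green then added for 40 min at room temperature. Thiocholine fluorescence (Ex/Em 490/520 nm) reports cellular AChE activity.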

For experiment [9] the target is unchanged. Kind of experiment: Acetylcholinesterase (AChE) small molecule antagonists: enzyme-based qHTS assay with human liver microsomes (AID 1347399; calls by dose curve; also: nearly all actives have a fitted effect of over 60% in size; also: potency is read from the fitted curve at half-maximal effect). The following applies: Potency: qHTS inhibition; outcome: qHTS inhibition. The gist of the method: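 Recombinant human AChE (50 mU/mL in the enzyme mix) and human liver microsomes (0.25 mg/mL final) were preincubated with compound and NADPH (0.25 mg/mL final) for 30 min at 37 C. Acetylthiocholine/DTNB was then added; thiocholine was read colorimetrically after 10 min at room temperature.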

The target of experiment [10] is Cytochrome P450 2D6 (Homo sapiens) (UniProt P10635). Put plainly: Cytochrome P450 Family 2 Subfamily D Member 6 (CYP2D6) small molecule antagonists: luciferase reporter qHTS assay (AID 1671196). Also: nearly all actives have a fitted effect of over 50% in size. Also: potency is read from the fitted curve at half-maximal effect. A digest of the protocol: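 Cell-free P450-Glo system: CYP2D6 with proluciferin substrate was pre-incubated with compound for 10 min, then reacted with NADPH regeneration for 1 h at room temperature. Luciferin product was detected after 20 min, and data were reported as relative luminescence units.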
Sequence of Cytochrome P450 2D6 (Homo sapiens) (P10635 whole entry, looked up): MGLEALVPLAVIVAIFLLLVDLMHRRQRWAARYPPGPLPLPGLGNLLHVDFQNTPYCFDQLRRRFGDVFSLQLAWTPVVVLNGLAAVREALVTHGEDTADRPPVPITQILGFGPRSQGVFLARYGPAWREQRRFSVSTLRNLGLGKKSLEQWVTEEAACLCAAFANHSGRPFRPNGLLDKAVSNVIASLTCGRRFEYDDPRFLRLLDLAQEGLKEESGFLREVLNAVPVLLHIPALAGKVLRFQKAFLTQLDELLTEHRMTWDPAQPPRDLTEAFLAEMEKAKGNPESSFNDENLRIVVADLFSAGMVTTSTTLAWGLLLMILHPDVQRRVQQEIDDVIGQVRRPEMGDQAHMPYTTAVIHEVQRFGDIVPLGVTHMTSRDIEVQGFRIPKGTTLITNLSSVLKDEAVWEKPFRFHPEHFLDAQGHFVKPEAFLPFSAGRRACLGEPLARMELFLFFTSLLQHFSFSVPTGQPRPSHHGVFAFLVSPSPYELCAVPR

Experiment [11] has as its target Cytochrome P450 2C19 (Homo sapiens) (UniProt P33261). Put plainly: Cytochrome P450 Family 2 Subfamily C Member 19 (CYP2C19) small molecule antagonists: luciferase reporter qHTS assay (AID 1671197). Also: nearly all actives have a fitted effect of over 65% in size. Also: potency is read from the fitted curve at half-maximal effect. A digest of the protocol:
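Quantitative high-throughput screen of the Tox21 library using CYP2C19 with proluciferin substrate. Reaction: NADPH regeneration, 37C, 1 h, after 10 min compound preincubation at room temperature. Readout: luminescence.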

Experiment [12] has as its target Cytochrome P450 2C9 (Homo sapiens) (UniProt P11712). Kind of experiment: Cytochrome P450 Family 2 Subfamily C Member 9 (CYP2C9) small molecule antagonists: luciferase reporter qHTS assay (AID 1671198). Also: nearly all actives have a fitted effect of over 50% in size. Also: potency is read from the fitted curve at half-maximal effect. A digest of the protocol: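 P450-Glo proluciferin substrate with CYP2C9 enzyme; 10 min RT preincubation, then NADPH regeneration 1 h at 37C; luciferin detection reagent 20 min RT, luminescence in relative luminescence units.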

For experiment [13], the target named is Cytochrome P450 1A2 (Homo sapiens) (UniProt P05177). Put plainly: Cytochrome P450 Family 1 Subfamily A Member 2 (CYP1A2) small molecule antagonists: luciferase reporter qHTS assay (AID 1671199). Also: nearly all actives have a fitted effect of over 50% in size. Also: potency is read from the fitted curve at half-maximal effect. The gist of the method:
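P450-Glo CYP1A2 enzyme–proluciferin substrate mix with compound 10 min at room temperature, then NADPH regeneration 1 h at room temperature. Luciferin detection reagent added, luminescence read after 20 min; furafylline positive control.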

The target in experiment [14] is Voltage-gated inwardly rectifying potassium channel KCNH2 (Homo sapiens) (UniProt Q12809). Kind of experiment: Human Ether-a-go-go-Related Gene (hERG) channel small molecule antagonists: fluorescence cell-based qHTS assay (AID 1671200). Also: nearly all actives have a fitted effect of over 50% in size. Also: potency is read from the fitted curve at half-maximal effect. A digest of the protocol: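 Quantitative HTS in hERG-U2OS cells: thallium entry through the channel reports activity, read as continuous 480/540 nm fluorescence over 2 min after stimulus addition.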
Sequence of Voltage-gated inwardly rectifying potassium channel KCNH2 (Homo sapiens) (Q12809 whole entry, looked up): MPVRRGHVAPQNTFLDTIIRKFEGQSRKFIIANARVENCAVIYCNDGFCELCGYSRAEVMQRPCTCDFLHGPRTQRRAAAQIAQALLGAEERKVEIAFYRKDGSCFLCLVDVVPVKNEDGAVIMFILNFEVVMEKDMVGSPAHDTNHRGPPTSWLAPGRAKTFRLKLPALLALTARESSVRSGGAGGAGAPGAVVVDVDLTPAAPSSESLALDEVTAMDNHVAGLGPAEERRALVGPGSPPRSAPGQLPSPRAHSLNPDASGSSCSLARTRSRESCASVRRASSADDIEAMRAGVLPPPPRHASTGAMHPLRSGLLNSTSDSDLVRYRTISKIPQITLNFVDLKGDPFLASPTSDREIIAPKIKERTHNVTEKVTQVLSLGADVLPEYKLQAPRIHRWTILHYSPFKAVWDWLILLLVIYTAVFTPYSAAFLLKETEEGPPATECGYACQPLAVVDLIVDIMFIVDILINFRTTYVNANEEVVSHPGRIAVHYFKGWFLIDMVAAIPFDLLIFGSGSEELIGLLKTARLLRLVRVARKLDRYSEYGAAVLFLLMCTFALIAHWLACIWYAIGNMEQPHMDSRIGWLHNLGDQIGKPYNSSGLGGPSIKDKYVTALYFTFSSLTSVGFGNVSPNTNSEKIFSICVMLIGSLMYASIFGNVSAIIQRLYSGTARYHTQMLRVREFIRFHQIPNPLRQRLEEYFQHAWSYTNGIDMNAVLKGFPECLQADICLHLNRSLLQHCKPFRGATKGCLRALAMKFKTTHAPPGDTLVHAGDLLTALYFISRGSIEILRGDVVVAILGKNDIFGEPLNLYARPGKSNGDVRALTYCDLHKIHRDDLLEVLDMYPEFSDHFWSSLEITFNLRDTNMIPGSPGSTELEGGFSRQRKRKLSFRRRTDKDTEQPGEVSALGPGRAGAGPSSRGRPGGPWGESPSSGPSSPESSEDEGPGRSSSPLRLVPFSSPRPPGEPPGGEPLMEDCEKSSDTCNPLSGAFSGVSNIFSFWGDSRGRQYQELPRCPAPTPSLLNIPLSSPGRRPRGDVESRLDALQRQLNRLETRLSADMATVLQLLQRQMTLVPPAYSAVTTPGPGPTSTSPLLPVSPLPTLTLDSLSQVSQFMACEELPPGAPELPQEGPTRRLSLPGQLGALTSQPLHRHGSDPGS

In experiment [15] the target is Cytochrome P450 3A4 (Homo sapiens) (UniProt P08684). Put plainly: Cytochrome P450 Family 3 Subfamily A Member 4 (CYP3A4) small molecule antagonists: luciferase reporter qHTS assay (AID 1671201). Also: nearly all actives have a fitted effect of over 50% in size. Also: potency is read from the fitted curve at half-maximal effect. The gist of the method:
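Inhibition of CYP3A4 is measured as loss of light: the enzyme converts a proluciferin substrate to luciferin, detected luminescently. Reaction ran 1 h at room temperature with NADPH regeneration after a 10 min compound preincubation.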

The nature of experiment [16]: Caspase-3/7 induction in CHO-K1 cells by small molecules, qHTS cell viability counter screen (AID 1346979). Also: nearly all actives have a fitted effect of over 35% in size. Also: potency is read from the fitted curve at half-maximal effect. The gist of the method: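 In the same wells as the caspase read, viability of compound-treated wild-type CHO-K1 cells was assessed using CellTiter-Fluor, added after 16hr at 37C and measured by fluorescence following 1hr further incubation.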
The target of experiment [17] is Nuclear receptor subfamily 1 group I member 2 (Rattus norvegicus) (UniProt Q9R1A7). Kind of experiment: Rat pregnane X receptor (rPXR) activation by small molecules, qHTS assay (AID 1346983). Also: nearly all actives have a fitted effect of over 20% in size. The conditions noted are these: rPXR luciferase reporter cells, One-Glo luminescence, 24 h; stronger effect = higher value. The gist of the method:
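Cell-based rPXR activation assay: rPXR cells, 2,000 per well, rested 5hr at 37 C, then exposed to compounds in DMSO for 24 hr at 37 C. Luciferase activity read by One-Glo luminescence after 30 min at room temperature.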

In experiment [18] the target is Nuclear receptor subfamily 1 group I member 2 (Homo sapiens) (UniProt O75469). Put plainly: CYP3A4 induction through human pregnane X receptor (PXR) by small molecules, qHTS assay (AID 1346984). Also: nearly all actives have a fitted effect of over 40% in size. The gist of the method: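 DPX-2 HepG2 cells carrying a PXR response element and CYP3A4-promoter luciferase construct, treated with compounds 24 hr at 37C. Then P450-Glo CYP3A4 Luciferin-IPA substrate (3uM final) for 3 hr at 37C, One-Glo added, luminescence read.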

Where “and” joins values, the source holds several entries; their conditions need not be identical. Equal values may be shown once. Inconclusive results are not listed. Where a structure was tested more than once in an assay, its records may differ in their call. Calls of active or inactive are those of the source. Unless noted, calls follow the shape of the dose curve; as a rule, active = well fitted curve in the direction sought with a large enough effect in the repeat runs; inconclusive = weak or mixed curves; inactive = no such curve, though single readings can be large; an effect the other way counts as inactive or inconclusive.

The values below come from PubChem BioAssay (Tox21).
% is scaled to controls: 0 for no effect and ±100 for the full control effect.

Sequence of Cytochrome P450 2C9 (Homo sapiens) (P11712 whole entry, looked up): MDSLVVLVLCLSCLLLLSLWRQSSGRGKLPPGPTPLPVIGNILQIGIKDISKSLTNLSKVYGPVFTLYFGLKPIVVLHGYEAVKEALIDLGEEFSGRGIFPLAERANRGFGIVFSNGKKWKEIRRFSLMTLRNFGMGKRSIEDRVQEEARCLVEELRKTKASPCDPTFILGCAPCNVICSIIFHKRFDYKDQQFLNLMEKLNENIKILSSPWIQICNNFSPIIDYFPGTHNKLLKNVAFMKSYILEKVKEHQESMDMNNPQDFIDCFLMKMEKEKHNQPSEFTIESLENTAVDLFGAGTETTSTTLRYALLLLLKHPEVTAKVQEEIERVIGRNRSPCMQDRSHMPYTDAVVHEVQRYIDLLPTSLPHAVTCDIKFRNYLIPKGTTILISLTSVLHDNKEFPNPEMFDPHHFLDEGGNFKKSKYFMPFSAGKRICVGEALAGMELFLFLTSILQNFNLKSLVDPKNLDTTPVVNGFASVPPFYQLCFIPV
Sequence of Cytochrome P450 3A4 (Homo sapiens) (P08684 whole entry, looked up): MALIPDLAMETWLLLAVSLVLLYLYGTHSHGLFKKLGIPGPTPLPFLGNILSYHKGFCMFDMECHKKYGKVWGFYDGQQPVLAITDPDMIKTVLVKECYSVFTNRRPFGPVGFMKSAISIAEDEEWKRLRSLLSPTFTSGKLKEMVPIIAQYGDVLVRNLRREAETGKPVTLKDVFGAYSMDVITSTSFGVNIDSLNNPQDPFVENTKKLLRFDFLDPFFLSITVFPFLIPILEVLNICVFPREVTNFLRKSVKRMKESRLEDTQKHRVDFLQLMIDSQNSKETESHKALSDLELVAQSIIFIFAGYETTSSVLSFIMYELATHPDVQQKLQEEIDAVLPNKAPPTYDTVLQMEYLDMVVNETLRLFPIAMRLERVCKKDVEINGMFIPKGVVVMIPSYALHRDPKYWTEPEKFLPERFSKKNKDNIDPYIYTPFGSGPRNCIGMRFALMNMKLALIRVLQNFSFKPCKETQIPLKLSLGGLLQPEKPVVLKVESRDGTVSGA
Sequence of Cytochrome P450 1A2 (Homo sapiens) (P05177 whole entry, looked up): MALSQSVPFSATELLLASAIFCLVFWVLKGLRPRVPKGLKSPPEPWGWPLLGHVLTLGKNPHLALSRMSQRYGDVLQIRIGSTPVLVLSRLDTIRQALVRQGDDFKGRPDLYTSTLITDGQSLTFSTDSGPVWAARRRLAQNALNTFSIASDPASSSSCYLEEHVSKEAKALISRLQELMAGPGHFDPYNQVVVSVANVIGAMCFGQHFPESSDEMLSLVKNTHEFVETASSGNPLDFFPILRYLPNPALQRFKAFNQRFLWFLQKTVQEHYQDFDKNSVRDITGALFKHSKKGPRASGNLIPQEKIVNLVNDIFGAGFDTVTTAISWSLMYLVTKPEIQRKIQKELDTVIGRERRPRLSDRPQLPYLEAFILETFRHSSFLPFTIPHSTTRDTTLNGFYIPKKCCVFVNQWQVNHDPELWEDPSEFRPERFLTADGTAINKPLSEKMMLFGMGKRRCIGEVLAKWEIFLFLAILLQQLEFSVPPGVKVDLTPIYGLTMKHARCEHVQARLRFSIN
Sequence of Acetylcholinesterase (Homo sapiens) (P22303 whole entry, looked up): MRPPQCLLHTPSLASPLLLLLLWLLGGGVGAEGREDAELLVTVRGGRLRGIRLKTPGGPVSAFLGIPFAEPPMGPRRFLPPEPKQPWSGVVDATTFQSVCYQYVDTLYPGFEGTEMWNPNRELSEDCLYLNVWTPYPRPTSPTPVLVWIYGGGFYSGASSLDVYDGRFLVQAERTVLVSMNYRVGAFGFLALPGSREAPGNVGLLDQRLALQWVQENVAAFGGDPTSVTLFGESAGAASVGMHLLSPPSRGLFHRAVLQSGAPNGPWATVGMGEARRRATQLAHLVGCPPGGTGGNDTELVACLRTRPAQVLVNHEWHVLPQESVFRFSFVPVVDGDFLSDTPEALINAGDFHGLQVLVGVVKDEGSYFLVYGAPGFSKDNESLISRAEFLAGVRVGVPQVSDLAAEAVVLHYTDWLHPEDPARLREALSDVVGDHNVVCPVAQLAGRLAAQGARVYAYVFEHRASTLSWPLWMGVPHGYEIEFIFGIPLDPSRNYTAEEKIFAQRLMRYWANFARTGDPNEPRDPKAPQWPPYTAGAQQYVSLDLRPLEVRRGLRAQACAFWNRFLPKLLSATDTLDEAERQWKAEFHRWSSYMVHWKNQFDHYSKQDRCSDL
Sequence of Cytochrome P450 2C19 (Homo sapiens) (P33261 whole entry, looked up): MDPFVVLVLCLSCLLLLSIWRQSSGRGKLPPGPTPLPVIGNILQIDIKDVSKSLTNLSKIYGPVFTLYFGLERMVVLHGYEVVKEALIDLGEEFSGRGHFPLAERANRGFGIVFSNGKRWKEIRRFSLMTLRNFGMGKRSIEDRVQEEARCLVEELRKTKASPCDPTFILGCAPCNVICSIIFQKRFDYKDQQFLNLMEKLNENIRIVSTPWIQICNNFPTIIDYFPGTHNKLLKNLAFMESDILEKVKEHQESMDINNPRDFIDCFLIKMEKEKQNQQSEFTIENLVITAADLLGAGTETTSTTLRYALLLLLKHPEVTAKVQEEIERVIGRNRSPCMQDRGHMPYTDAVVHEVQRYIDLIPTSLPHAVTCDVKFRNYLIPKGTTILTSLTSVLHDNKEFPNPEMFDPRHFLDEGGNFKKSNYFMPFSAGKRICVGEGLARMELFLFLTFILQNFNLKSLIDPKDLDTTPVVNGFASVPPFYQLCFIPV

Turning to `O=S(=O)(c1ccccc1)c1ccccc1`, the Potency result in experiment [1], in experiment [2], in [3], in [4], in experiment [5] and in experiment [6] was “inactive” each time. Also, the Potency result in [7], in experiment [8], in [9], in experiment [10], in experiment [12] and in [13] was “inactive” each time. The Potency entry in experiment [14] and in experiment [15] was “inactive” each time. In addition, in experiment [11], the Potency is 63.3 µM (active).

Consider `CNC(=O)Oc1cccc(N=CN(C)C)c1`, for which the Potency result in experiment [1], in [2], in experiment [3], in experiment [4], in [5] and in experiment [14] was “inactive” each time. Besides, the Potency result in experiment [15] was “inactive”. Further, the Potency is 3.99 µM (active) in experiment [6]; 20 µM (active) in experiment [7]; 3.56 µM (active) in experiment [8]; 63.3 µM (active) in experiment [9]; 79.6 µM (active) in [10]; 79.6 µM (active) in [11]. The Potency in experiment [12] is 79.6 µM (active).

In the case of `C=CCN1C[C@H](C)N([C@H](c2ccc(C(=O)N(CC)CC)cc2)c2cccc(OC)c2)C[C@H]1C`, the Potency entry in experiment [1], in experiment [16], in experiment [3], in experiment [4], in [6] and in [7] was “inactive” each time. In addition, the Potency entry in experiment [8], in [9], in experiment [11], in experiment [12] and in experiment [13] was “inactive” in each case. For the same compound, the Potency in [5] was 11.9 µM (active); in experiment [10] it was 3.09 µM (active); in [14], 3.01 µM (active). Besides, the max activation in experiment [17] is 5.88% (inactive). The call in experiment [18] was inactive.

Turning to `CC(C)[C@@H](C(=O)O[C@@H](C#N)c1cccc(Oc2ccccc2)c1)c1ccc(Cl)cc1`, the Potency result in [1], in [3], in experiment [4], in [6], in experiment [7] and in experiment [8] was “inactive” each time. Moreover, the Potency entry in experiment [9], in [13], in [14] and in experiment [15] was “inactive” throughout. The Potency was 27.7 µM (active) in experiment [16]; 5.53 µM (active) and 9.69 µM (active) in [5]; 32.2 µM (active) and inactive in experiment [10]; 9.07 µM (active) and 31.7 µM (active) in [11]; 7.21 µM (active) and 12.6 µM (active) in experiment [12].

Consider `CCOC(=O)c1cn2nc(OP(=S)(OCC)OCC)cc2nc1C`, for which the Potency entry in experiment [1], in [2], in experiment [3] and in experiment [4] was “inactive” each time. The Potency was 30.6 µM (active) in experiment [5]; 39.9 µM (active) in [8]; 2 µM (active) in experiment [9]; 25.2 µM (active) in experiment [10]; 2.52 µM (active) in experiment [11]; 5.03 µM (active) in experiment [12]. Moreover, the Potency was 8.94 µM (active) in [13] and 28.3 µM (active) in experiment [15].

`CCCCC(CC)CO[N+](=O)[O-]` (stereo unspecified): the Potency entry in [1], in [2], in experiment [3], in [4], in experiment [5] and in [6] was “inactive” throughout. The Potency entry in experiment [7], in experiment [8], in experiment [9], in experiment [10], in experiment [11] and in experiment [12] was “inactive” throughout. Further, the Potency entry in experiment [13], in experiment [14] and in [15] was “inactive” in each case.

Regarding `O=C1NC(=O)C(=O)C(=O)N1`, the Potency entry in experiment [1], in experiment [2], in experiment [3], in experiment [4], in experiment [5] and in experiment [7] was “inactive” throughout. In addition, the Potency entry in experiment [8], in experiment [9], in experiment [10], in [11], in [12] and in experiment [13] was “inactive” throughout. The Potency result in [14] and in experiment [15] was “inactive” throughout.
